Measured values reported in ChEMBL document CHEMBL1157539, “Thousands of chemical starting points for antimalarial lead identification” (Nature, 2010).

Each compound was assayed on Plasmodium falciparum (assay: GSK_TCMDC: Inhibition of Plasmodium falciparum 3D7 in whole red blood cells, using parasite LDH activity as an index of growth. Test compounds present at 2uM).
Format: functional

Row | Structure (SMILES) | Inhibition
1 | CN(CCc1ccccc1)c1ncc(-c2cccc(CNCCC3CCCN3C)c2)cn1 (stereo not drawn) | 92%
2 | CCCN1CCN(c2cc(NCC)c3c4c(onc24)-c2ccccc2C3=O)CC1 | 96%
3 | COc1cc(CNCCCNc2cc(=O)c3ccccc3[nH]2)c2c(c1)C(C)CN2C(=O)OC(C)(C)C (stereo not drawn) | 96%
4 | COc1cc(Nc2nccc(N3CCC(NC(=O)C4COc5ccccc5O4)C3)n2)cc(OC)c1OC (stereo not drawn) | 90%
5 | CCN(CCNC(=O)C1CCN(c2cc(-c3cccc(C)c3)ncn2)CC1)Cc1ccccc1 | 83%
6 | O=C(O)C(F)(F)F.Oc1ccc(CN2CCC(NCc3cccc4ccccc34)CC2)cc1 | 97%
7 | CO/C(=C/C=C/c1cc2cc(Cl)c(Cl)cc2[nH]1)C(=O)NC1CC(C)(C)N(C)C(C)(C)C1 | 99%
8 | CC1(C)[C@H]2CC[C@@H](CNc3nc(NCCc4c[nH]cn4)nc(NCc4cc(F)ccc4F)n3)[C@@H]1C2 | 100%
9 | N=C(N)NC(=O)Nc1cc(Cl)c(F)c(Cl)c1 | 100%
10 | COc1cccc(C(=O)Nc2sc3c(c2C(N)=O)CCCC3)c1OC | 99%
11 | Cc1cc(C)n(Cc2ccc(C(=O)NCC3CCCCC3)cc2)n1 | 95%
12 | O=C(O)C(F)(F)F.c1cc(CNCC2CCCO2)cc(-c2ccc(-c3nc4ccccc4[nH]3)s2)c1 (stereo not drawn) | 95%
13 | CN(C)c1ccc(-c2ccc(C(=O)NC3CCN(Cc4ccc5c(c4)OCCO5)CC3)s2)cc1.O=C(O)C(F)(F)F | 100%

What follows are compounds tested on Plasmodium falciparum (assay: GSK_TCMDC: Inhibition of Plasmodium falciparum Dd2 in whole red blood cells, using parasite LDH activity as an index of growth. Test compounds present at 2uM).
Format: functional

Row | Structure (SMILES) | Inhibition
14 | Cl.c1ccc(-c2ccc3c(Nc4ccc5[nH]ncc5c4)ccnc3c2)nc1 | 99%
15 | CCNC(=O)Nc1ccc(N(C)c2ccnc(NC3CC3)n2)cc1 | 80%
16 | Cc1nccn1CCNC(=O)CN1CCC2(CCC1=O)CC(=O)c1ccccc1O2 (stereo not drawn) | 4%
17 | COc1ccc2nccc([C@@H](O)CN3CCC(NC(=O)C(=Cc4ccc(Cl)cc4Cl)c4ccc(-c5ccccc5)cc4)CC3)c2c1 | 98%
18 | Fc1ccc(Nc2nnc(CNC3CCN(Cc4ccc(Cl)c(Cl)c4)CC3)[nH]2)cc1 | 36%
19 | CCOc1c(N2CCN(CCCCNC(=O)c3ccc(NC(=O)c4ccc(Cl)cc4)cc3)CC2)ccc2ccccc12.Cl | 45%
20 | O=C(Nc1cccc(CN2CCCN(Cc3ncc[nH]3)CC2)c1)c1ccc(-c2ccccc2)cc1.O=C(O)C(F)(F)F | 56%
21 | Cc1cc(NCCC(=O)NCCOc2ccccc2)nc(NCCOc2ccccc2)n1.O=C(O)C(F)(F)F | 20%
22 | Cc1c(C(=O)C2CC2CN2CCC(N3CCCC3)CC2)sc2ccccc12 (stereo not drawn) | 9%
23 | CSc1nccc(-c2ccc3ccnc(N)c3c2)n1 | 98%
24 | CC(Oc1cc(-n2cnc3ccc(NC(=O)CCN4CCCCC4)cc32)sc1C(N)=O)c1ccccc1Cl (stereo not drawn) | 98%
25 | COc1cc2c(cc1N(C(C)C)S(=O)(=O)c1sc3ccc(Cl)cc3c1C)CCNCC2.Cl | 70%
26 | CN(CCCNC(=S)NC12CC3CC(CC(C3)C1)C2)CCCNc1ccnc2cc(Cl)ccc12 | 98%
27 | O=C(O)C(F)(F)F.O=S(=O)(/C=C/c1ccccc1)N(Cc1ccc(-c2ccc(CNCCc3ccccc3)cc2)cc1)CC1CCCCN1 (stereo not drawn) | 96%
28 | Cn1nc(-c2cccc(CN[C@@H]3CCc4ccc(O)cc43)c2)c2cnc(NCCCN3CCCC3)nc21 | 0%
29 | CCN1CCN(C(=O)NC(C(=O)N2CCCC(COc3ccc(Cc4ccccc4)cc3)C2)c2cccs2)C(=O)C1=O (stereo not drawn) | 87%
30 | COc1ccc(C=Cc2cc(=N)c3ccccc3[nH]2)cc1Br | 88%
31 | COc1cccc(CN(C(=O)Nc2ccccc2F)[C@H]2C[C@H]3C(=O)Nc4cc(F)ccc4C(=O)N3C2)c1 | 75%
32 | N#Cc1cncc(-c2nc3c(N4CCCC(N)C4)cccc3n2CCNCc2ccccc2)c1.O=C(O)C(F)(F)F (stereo not drawn) | 1%
33 | CCCCCCNc1cc(C)nc(NC(=N)Nc2cccc(C(F)(F)F)c2)n1 | 100%

Row | Structure (SMILES) | Inhibition
34 | Cl.O=C(NC1CCN(CC2(c3ccc(Cl)cc3)CCCCC2)CC1)c1cc[nH]n1 | 96%
35 | CC(C)c1ccc(OCC(O)CN(CCN2CCOCC2)C(=O)Nc2ccc(Br)cc2)cc1.O=C(O)C(F)(F)F (stereo not drawn) | 44%
36 | CN(CCN(C)C(=O)NCc1ccccc1)C(=O)NCc1ccccc1 | 0%
37 | CN1c2ccc([N+](=O)[O-])cc2C(C)(C)C12C=Cc1cc(Br)cc([N+](=O)[O-])c1O2 (stereo not drawn) | 99%
38 | Nc1ccc2[nH]cc(C3CCN(CC4CCC(NC(=O)/C=C/c5ccccc5Cl)CC4)CC3)c2n1 (stereo not drawn) | 45%
39 | COc1ccc(-c2ccc(NC(=O)c3ccc(Cl)cc3)cc2)cc1CN1CCNCC1.O=C(O)C(F)(F)F | 24%
40 | N#Cc1cccc(C(=O)Nc2cccc(-c3ccc(CN4CCCC4)cc3)c2)c1.O=C(O)C(F)(F)F | 42%
41 | CN(CCc1ccccc1)c1ncc(-c2cccc(CNCCC3CCCN3C)c2)cn1 (stereo not drawn) | 98%
42 | CCCN1CCN(c2cc(NCC)c3c4c(onc24)-c2ccccc2C3=O)CC1 | 11%
43 | COc1cc(CNCCCNc2cc(=O)c3ccccc3[nH]2)c2c(c1)C(C)CN2C(=O)OC(C)(C)C (stereo not drawn) | 87%
44 | COc1cc(Nc2nccc(N3CCC(NC(=O)C4COc5ccccc5O4)C3)n2)cc(OC)c1OC (stereo not drawn) | 58%
45 | CCN(CCNC(=O)C1CCN(c2cc(-c3cccc(C)c3)ncn2)CC1)Cc1ccccc1 | 72%
46 | O=C(O)C(F)(F)F.Oc1ccc(CN2CCC(NCc3cccc4ccccc34)CC2)cc1 | 8%
47 | CO/C(=C/C=C/c1cc2cc(Cl)c(Cl)cc2[nH]1)C(=O)NC1CC(C)(C)N(C)C(C)(C)C1 | 85%
48 | CC1(C)[C@H]2CC[C@@H](CNc3nc(NCCc4c[nH]cn4)nc(NCc4cc(F)ccc4F)n3)[C@@H]1C2 | 91%
49 | N=C(N)NC(=O)Nc1cc(Cl)c(F)c(Cl)c1 | 64%
50 | COc1cccc(C(=O)Nc2sc3c(c2C(N)=O)CCCC3)c1OC | 8%
51 | Cc1cc(C)n(Cc2ccc(C(=O)NCC3CCCCC3)cc2)n1 | 1%
52 | O=C(O)C(F)(F)F.c1cc(CNCC2CCCO2)cc(-c2ccc(-c3nc4ccccc4[nH]3)s2)c1 (stereo not drawn) | 30%
53 | CN(C)c1ccc(-c2ccc(C(=O)NC3CCN(Cc4ccc5c(c4)OCCO5)CC3)s2)cc1.O=C(O)C(F)(F)F | 73%
